“And” between values parts separate entries of the source, which are not always exact repeats. Identical values can stand only once. Records with an inconclusive call do not appear. The source made the active and inactive calls. Unless noted, the call rests on the fitted dose curve; in most records, active means well fitted curve in the direction sought with a large enough effect in the repeat runs; inconclusive means weak or mixed curves; inactive means no such curve, though single readings can be large; an effect the other way counts as inactive or inconclusive.
What was measured:
[1] = qHTS assay to identify small molecule agonists of the RXR signaling pathway - cell viability counter screen (AID 1159529);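 further: HEK 293T cells carrying an RXR-alpha UAS beta-lactamase reporter; series mostly up to about 77 µM; nearly all actives have a fitted effect of over 50% in size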
How it was run: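 In this parallel viability measure, GeneBLAzer RXR-alpha HEK 293T cells (2% charcoal-stripped FBS) were given a 5 hr preincubation, treated with compounds 16 hr at 37 C, and read by CellTiter-Glo luminescence.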

[2] = qHTS assay to identify small molecule antagonists of the retinoid acid receptor (RAR) signaling pathway - cell viability counter screen (AID 1159551); further: nearly all actives have a fitted effect of over 35% in size; further: potency means the concentration at half of the fitted maximal effect
How it was run: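 Cytotoxicity counter screen: ATP content quantified by CellTiter-Glo luminescence in C3RL4 cells treated 6 hr at 37 C with compound and retinol (1 uM final). Cells plated at 1,000/well and cultured overnight before dosing.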

[3] = qHTS assay to identify small molecule antagonists of the retinoic acid receptor (RAR) signaling pathway (AID 1159552; further: nearly all actives have a fitted effect of over 50% in size)
How it was run: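 C3RL4 RARE-luc cells, overnight plating; retinol 1 uM final added right after compound; 6 hr 37 C; luciferase read at 30 min RT.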

[4] = qHTS assay to identify small molecule antagonists of the estrogen related receptor (ERR) signaling pathway from Tox21 library - cell viability counter screen (AID 1224834); further: nearly all actives have a fitted effect of over 30% in size; further: potency means the concentration at half of the fitted maximal effect
How it was run: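 CellTiter-Fluor fluorescence, read after 30 min at 37 C, measures viability of ERR cells. Cells plated at 2,000/well and incubated 6 h before pin-tool compound addition, then exposed 17.5 hours at 37 C.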

[5] = molecular target: Luciferin 4-monooxygenase (Photinus pyralis) (UniProt P08659); assay: qHTS assay to identify small molecule inhibitors of firefly luciferase (AID 1224835); further: nearly all actives have a fitted effect of over 25% in size; further: potency means the concentration at half of the fitted maximal effect; on activity change, negative = inhibition: series mostly up to about 120 µM
How it was run: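 Biochemical qHTS: compounds run as interplate titrations against purified firefly enzyme, with D-luciferin and ATP each at its KM concentration. Light output recorded by CCD imaging.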

[6] = qHTS assay to identify small molecule agonists of the constitutive androstane receptor (CAR) signaling pathway - cell viability counter screen (AID 1224836); further: series mostly up to about 92 µM; nearly all actives have a fitted effect of over 45% in size
How it was run: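 Using CellTiter-Fluor, viability of HepG2 cells harbouring hCAR and CYP2B6-2.2kb was measured following 23 h incubation with a 15-concentration compound series plus PK11195 (0.75 uM final).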

[7] = molecular target: Nuclear receptor subfamily 1 group I member 3 (Homo sapiens) (UniProt Q14994); assay: qHTS assay to identify small molecule antagonists of the constitutive androstane receptor (CAR) signaling pathway (AID 1224838);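 further: HepG2 cells stably expressing hCAR with CYP2B6 luciferase reporter stimulated by CITCO; nearly all actives have a fitted effect of over 40% in size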; further: potency means the concentration at half of the fitted maximal effect
How it was run: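 Antagonism measured as luciferase signal (ONE-Glo, 30 min, room temperature) in CAR-stimulated cells: HepG2-CYP2B6-hCAR double-stable line exposed 24 hr at 37 C to compound in a 15-point series plus 50 nM CITCO.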

[8] = qHTS assay to identify small molecule antagonists of the estrogen related receptor signaling pathway with the pleiotropic PPARgamma coactivator (PGC) from Tox21 10K library - cell viability counter screen (AID 1224840; active means well fitted cell-killing curve with a large enough effect in the repeat runs, not every such curve was filed as active; further: nearly all actives have a fitted effect of over 40% in size; further: potency means the concentration at half of the fitted maximal effect)
How it was run: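 Counter-screen for cytotoxicity: after 17.5 h compound exposure at 37 C, CellTiter-Fluor reagent added to PGC/ERR cells for 30 min and fluorescence read. Cells were seeded at 2,000 per well 6 h before dosing.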

[9] = qHTS assay to identify small molecule agonists of the retinoic acid receptor (RAR) signaling pathway (AID 1159553)
How it was run: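 Luminescence was measured 30 min after luciferase reagent addition at room temperature. Before that, C3RL4 reporter cells (1,000 per well, plated overnight) were treated with compound for 6 hr at 37 C and 5% CO2.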

[10] = qHTS assay to identify small molecule antagonists of the constitutive androstane receptor (CAR) signaling pathway - cell viability counter screen (AID 1224837); further: series mostly up to about 92 µM; nearly all actives have a fitted effect of over 45% in size
How it was run: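 Cytotoxicity counter-screen: CellTiter-Fluor fluorescence after 23 h compound exposure (15-point qHTS) in double-stable HepG2-CYP2B6-hCAR cells, with 50 nM CITCO added.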

[11] = molecular target: Nuclear receptor subfamily 1 group I member 3 (Homo sapiens) (UniProt Q14994); assay: qHTS assay to identify small molecule agonists of the constitutive androstane receptor (CAR) signaling pathway (AID 1224839); further: nearly all actives have a fitted effect of over 15% in size; further: potency means the concentration at half of the fitted maximal effect;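 on activation: HepG2 cells stably carrying human CAR and a CYP2B6 luciferase reporter; series mostly up to about 92 µM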
How it was run: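 Double-stable HepG2 cells (hCAR, CYP2B6-2.2kb) seeded 4 h before compound addition. Exposure 24 h with 0.75 uM PK11195 final. Luciferase detected by ONE-Glo.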

[12] = qHTS assay to identify small molecule antagonists of the estrogen related receptor signaling pathway with the pleiotropic PPARgamma coactivator (PGC) from Tox21 10K library (AID 1224841; call rule not given here; further: actives are mostly falling curves and most rising ones were filed inactive; nearly all actives have a fitted effect of over 50% in size; further: potency means the concentration at half of the fitted maximal effect; on activity, negative = inhibition: series mostly up to about 92 µM)
How it was run: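 Luminescence (One-Glo, 30 min at room temperature) after 18 h compound treatment at 37 C of PGC/ERR reporter cells plated at 2,000 cells/well and settled 6 h beforehand.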

[13] = qHTS assay to identify small molecule agonists of the estrogen related receptor signaling pathway with the pleiotropic PPARgamma coactivator (PGC) from Tox21 10K library (AID 1224842); further: nearly all actives have a fitted effect of over 15% in size
How it was run: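 PGC/ERR reporter cell line, 2,000 cells per well, incubated 6 h at 37 C before 23 nL compound in DMSO was added. After 18 h at 37 C, One-Glo luminescence read following 30 min at room temperature.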
On the % scale 0 is the no-effect control and ±100 the full control effect.

Luciferin 4-monooxygenase (Photinus pyralis), sequence (P08659 whole entry, looked up): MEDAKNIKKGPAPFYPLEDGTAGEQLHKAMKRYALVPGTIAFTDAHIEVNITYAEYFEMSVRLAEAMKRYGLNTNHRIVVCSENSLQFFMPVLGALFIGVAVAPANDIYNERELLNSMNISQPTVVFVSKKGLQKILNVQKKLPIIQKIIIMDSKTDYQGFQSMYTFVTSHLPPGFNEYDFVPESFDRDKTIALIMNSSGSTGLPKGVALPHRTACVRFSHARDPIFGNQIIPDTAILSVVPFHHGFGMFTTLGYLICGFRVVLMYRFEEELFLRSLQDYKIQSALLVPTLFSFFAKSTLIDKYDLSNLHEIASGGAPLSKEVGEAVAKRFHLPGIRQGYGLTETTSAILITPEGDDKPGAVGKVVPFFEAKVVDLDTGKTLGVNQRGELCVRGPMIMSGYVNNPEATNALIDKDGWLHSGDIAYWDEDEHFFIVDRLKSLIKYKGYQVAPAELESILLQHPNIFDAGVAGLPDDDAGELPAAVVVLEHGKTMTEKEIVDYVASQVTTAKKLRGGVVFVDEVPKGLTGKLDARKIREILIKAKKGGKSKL
Nuclear receptor subfamily 1 group I member 3 (Homo sapiens), sequence (Q14994 whole entry, looked up): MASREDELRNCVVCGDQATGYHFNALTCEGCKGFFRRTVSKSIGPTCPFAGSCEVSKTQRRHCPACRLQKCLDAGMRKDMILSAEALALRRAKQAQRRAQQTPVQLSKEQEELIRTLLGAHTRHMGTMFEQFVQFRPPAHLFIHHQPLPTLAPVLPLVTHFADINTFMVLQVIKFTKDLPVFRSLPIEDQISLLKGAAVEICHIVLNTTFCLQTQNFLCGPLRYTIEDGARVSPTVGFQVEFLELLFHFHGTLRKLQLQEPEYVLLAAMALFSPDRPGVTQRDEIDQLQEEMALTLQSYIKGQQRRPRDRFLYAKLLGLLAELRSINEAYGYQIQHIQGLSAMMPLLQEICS

Nc1ccc(N=Nc2ccc(-c3ccc(N=Nc4c(S(=O)(=O)O)cc5cc(S(=O)(=O)O)c(N=Nc6ccccc6)c(O)c5c4N)cc3)cc2)c(N)c1
active: Potency [2] 15.7 µM | Potency [4] 31.3 µM | Potency [5] 20.4 µM | Potency [8] 35.1 µM
inactive: Potency [1] | Potency [3] | Potency [6] | Potency [7]

CC(=O)C(C)(C)C
inactive: Potency [1] | Potency [2] | Potency [3] | Potency [9] | Potency [4] | Potency [6] | Potency [10] | Potency [7] | Potency [11] | Potency [8] | Potency [12] | Potency [13]

COC(C)(C)CCC[C@H](C)C/C=C/C(C)=C/C(=O)OC(C)C
inactive: Potency [1] | Potency [2] | Potency [3] | Potency [9] | Potency [4] | Potency [5] | Potency [6] | Potency [10] | Potency [7] | Potency [11] | Potency [8] | Potency [12] | Potency [13]

CCOP(=S)(OCC)SCn1nnc2ccccc2c1=O
active: Potency [4] 43.3 µM | Potency [11] 24.3 µM
inactive: Potency [1] | Potency [2] | Potency [3] | Potency [9] | Potency [5] | Potency [6] | Potency [10] | Potency [7]

O=C(Nc1ccccc1)Nc1cnns1
inactive: Potency [1] | Potency [2] | Potency [3] | Potency [9] | Potency [7] | Potency [8] | Potency [12] | Potency [13]

CCOC(=O)COc1cc(-c2nn(C)c(OC(F)F)c2Cl)c(F)cc1Cl
inactive: Potency [1] | Potency [2] | Potency [3] | Potency [9] | Potency [4] | Potency [6] | Potency [10] | Potency [7] | Potency [8] | Potency [12]

CCCCCCC#N
inactive: Potency [1] | Potency [2] | Potency [3] | Potency [9] | Potency [4] | Potency [6] | Potency [10] | Potency [8]

O=C1c2ccccc2C(=O)C1C(=O)C(c1ccccc1)c1ccccc1
inactive: Potency [1] | Potency [2] | Potency [3] | Potency [9] | Potency [4] | Potency [5] | Potency [6] | Potency [10] | Potency [7] | Potency [11] | Potency [8] | Potency [13]

O=C1CN=C(c2ccccc2)c2cc(Cl)ccc2N1CC1CC1
inactive: Potency [1] | Potency [2] | Potency [3] | Potency [9] | Potency [6] | Potency [10] | Potency [7] | Potency [8]
active: Potency [12] 25.5 µM

C(=NC1CCCCC1)=NC1CCCCC1
inactive: Potency [1] | Potency [2] | Potency [3] | Potency [9] | Potency [5] | Potency [11] | Potency [13]
active: Potency [7] 10.9 µM and 21.7 µM | Potency [8] 38.8 µM | Potency [12] 13.7 µM

C#CCOC(C(=O)OCCN(C)C)(c1ccccc1)c1ccccc1
inactive: Potency [1] | Potency [2] | Potency [3] | Potency [9] | Potency [4] | Potency [5] | Potency [6] | Potency [10] | Potency [7] | Potency [8]

CO[C@@H]1[C@H](OC(=O)NC(=O)CCl)CC[C@]2(CO2)[C@H]1[C@@]1(C)O[C@@H]1CC=C(C)C
inactive: activity change, negative = cytotoxicity [1] -19.4% [at 15.8 µM] | activity change, negative = cytotoxicity [2] 2.96% [at 19 µM] | activity, negative = inhibition [3] 1.57% [at 19 µM] | Potency [9] | viability change, negative = cytotoxic [4] -3.88% [at 19 µM] | activity change, negative = inhibition [5] 2.04% [at 23.6 µM] | viability change, negative = cytotoxic [6] -5.35% [at 19 µM] | activity change, negative = cytotoxicity [10] -18.3% [at 19 µM] | viability change, negative = cytotoxic [8] -8.92% [at 19 µM] | activation [13] -7.49% [at 19 µM]

From PubChem BioAssay (Tox21)
